High-throughput results as filed in PubChem.
Most compounds without a hit are left out; they make up all but 1.6% or so of the library.
PABP1 MLLE inh: inhibitors of PABP1 MLLE–PAM2 peptide binding, primary screen, biochemical, fluorescence polarization, FITC-PAM2, GST-MLLE; Polyadenylate-binding protein 1 (Homo sapiens), P11940; inhibition, % at 20 µM; 360,000 tested, 0.36% active; AID 588489, 2011; in the data active = inhibition above about 35%, passing the limit was not always enough;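 also: plate controls were DMSO wells with GST-MLLE for no effect and wells lacking GST-MLLE protein for full effect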
eIF4H inh: human eIF4H binding inhibitors, primary screen, translation initiation inhibitor project, biochemical, uHTS, fluorescence polarization; Eukaryotic translation initiation factor 4H (Homo sapiens), Q15056; eIF4H fluorescence polarization binding assay; inhibition, % at 35 µM; 290,000 tested, 0.94% active; AID 2012, 2009;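 also: calls also rest on retests at 20 µM and on dose response follow-up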
PERK inhibitor: block of dimerizer-induced PERK translation repression, primary screen, PERK inhibitor project, CHO PERK-DD cells, SEAP luminescence, HTS; CHO PERK-DD fusion, SEAP luminescence translation reporter; Eukaryotic translation initiation factor 2-alpha kinase 3 (Homo sapiens), Q9NZJ5; 220,000 tested, 0.17% active; inhibition, % at 5.6 µM;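 active = inhibition above the mean inhibition of all tested compounds plus 3 SD, set separately per screening campaign, cut at about 2.9% in these data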;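 also: PERK kinase domain activated by AP20187 dimerizer at 100 nM; 0% = DMSO with dimerizer and 100% = rapamycin at 8.4 µM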
eIF4E 4G PPI: eIF4E–eIF4G protein interaction inhibitors, primary screen, biochemical, uHTS, TR-FRET, eIF4GI fragment; Eukaryotic translation initiation factor 4E (Mus musculus) + Eukaryotic translation …; TR-FRET eIF4E-eIF4GI(517-606) binding, 2 h; inhibition, % at 21.7 µM; 220,000 tested, 0.37% active;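 active = inhibition above about 30%, limit read from the data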;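 also: 0% = full FRET control wells and 100% = background wells lacking eIF4GI fragment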
Target sequence (P63073 whole entry, looked up, the tested form may be a part): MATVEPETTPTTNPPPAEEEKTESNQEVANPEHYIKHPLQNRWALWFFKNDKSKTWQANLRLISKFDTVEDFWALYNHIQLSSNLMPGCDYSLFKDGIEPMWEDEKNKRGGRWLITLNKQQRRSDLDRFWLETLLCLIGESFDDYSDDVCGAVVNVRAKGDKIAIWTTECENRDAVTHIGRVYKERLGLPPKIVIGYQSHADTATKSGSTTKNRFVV
Target sequence (Q04637 whole entry, looked up, the tested form may be a part): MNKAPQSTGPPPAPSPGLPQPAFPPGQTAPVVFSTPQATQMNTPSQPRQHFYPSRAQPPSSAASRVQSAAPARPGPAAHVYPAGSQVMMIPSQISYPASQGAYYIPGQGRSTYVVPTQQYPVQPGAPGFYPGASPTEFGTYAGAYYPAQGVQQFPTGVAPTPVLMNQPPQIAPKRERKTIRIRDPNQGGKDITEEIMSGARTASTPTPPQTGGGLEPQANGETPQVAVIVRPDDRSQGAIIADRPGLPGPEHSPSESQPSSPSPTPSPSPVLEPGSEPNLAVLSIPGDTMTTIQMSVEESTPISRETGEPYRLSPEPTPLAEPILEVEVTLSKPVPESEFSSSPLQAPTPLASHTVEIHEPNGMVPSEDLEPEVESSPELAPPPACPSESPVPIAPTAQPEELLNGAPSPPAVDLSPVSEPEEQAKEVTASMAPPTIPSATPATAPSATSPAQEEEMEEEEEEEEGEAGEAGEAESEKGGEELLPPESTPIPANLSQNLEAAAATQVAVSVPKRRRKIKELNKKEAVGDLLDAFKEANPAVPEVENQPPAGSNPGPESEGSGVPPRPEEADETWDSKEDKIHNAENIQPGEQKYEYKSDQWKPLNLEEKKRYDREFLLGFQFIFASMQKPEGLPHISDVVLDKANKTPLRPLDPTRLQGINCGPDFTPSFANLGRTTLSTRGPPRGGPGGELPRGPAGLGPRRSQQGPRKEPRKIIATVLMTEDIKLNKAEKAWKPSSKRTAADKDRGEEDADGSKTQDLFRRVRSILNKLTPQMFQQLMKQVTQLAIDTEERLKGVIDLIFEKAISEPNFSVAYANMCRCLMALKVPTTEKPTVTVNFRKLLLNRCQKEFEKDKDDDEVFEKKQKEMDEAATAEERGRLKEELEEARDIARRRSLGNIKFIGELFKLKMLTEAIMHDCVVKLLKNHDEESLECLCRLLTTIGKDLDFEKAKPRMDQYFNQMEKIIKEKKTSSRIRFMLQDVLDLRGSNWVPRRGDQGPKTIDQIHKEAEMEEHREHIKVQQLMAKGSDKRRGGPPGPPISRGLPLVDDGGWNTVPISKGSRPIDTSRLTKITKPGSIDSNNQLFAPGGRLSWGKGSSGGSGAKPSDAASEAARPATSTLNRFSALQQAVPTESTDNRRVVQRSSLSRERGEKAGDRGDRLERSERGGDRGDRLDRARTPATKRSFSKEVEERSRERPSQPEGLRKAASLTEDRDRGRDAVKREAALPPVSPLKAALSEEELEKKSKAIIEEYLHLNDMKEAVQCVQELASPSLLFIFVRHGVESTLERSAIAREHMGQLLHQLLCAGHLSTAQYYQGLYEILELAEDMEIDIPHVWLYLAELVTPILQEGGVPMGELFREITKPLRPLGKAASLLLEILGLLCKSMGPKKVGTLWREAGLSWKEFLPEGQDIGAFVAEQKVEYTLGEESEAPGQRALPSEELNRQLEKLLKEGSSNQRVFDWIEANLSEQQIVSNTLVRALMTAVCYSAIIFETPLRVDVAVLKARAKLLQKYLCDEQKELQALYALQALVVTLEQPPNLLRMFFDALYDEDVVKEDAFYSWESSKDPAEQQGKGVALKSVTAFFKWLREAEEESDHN
PABP polyA inh: PABP poly(A) RNA binding inhibitors, primary screen, biochemical, fluorescence polarization, uHTS; Polyadenylate-binding protein 1 (Homo sapiens), P11940; inhibition, % at 35 µM; 290,000 tested, 1% active; AID 2014, 2009;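 also: calls also rest on retests at 20 µM and on dose response follow-up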
The depositor's hits bear a star; u = inconclusive; x = no result shown; + = active, no number. Unless noted, no rule for the calls is given here.

SMILES	PABP1 MLLE inh	eIF4H inh	PERK inhibitor	eIF4E 4G PPI	PABP polyA inh
CCOC(=O)c1c(-c2ccc(C)o2)csc1NC(=O)CSc1nncs1	38	28	-1	3	22
CSc1nsc(/C=C/Nc2ccc(Cl)cc2)c1C#N	-34	-6	0	2	-3
COc1ccc(NC(=O)CN(C)C(=O)c2cccc(S(=O)(=O)Nc3ccc(F)cc3)c2)cc1	-1	x	x	x	x
CCN(CC(=O)Nc1c(F)cccc1F)C(=O)c1nc2nc(C)cc(C)n2n1	-5	x	x	x	x
COc1ccc(-c2cncnc2-c2ccc(OC)cc2O)cc1	-6	11	x	x	15
CN(C)/C=C1/C=C(c2ccccc2)OC1=O	6	2	1	3	-2
Oc1cccc(/C=N/NC(=S)Nc2cccnc2)c1O	25	67	1	5	14
O=C(CSc1nc2ccc(Nc3nc(N4CCOCC4)nc(N4CCOCC4)n3)cc2s1)Nc1ccccc1F	-12	-8	x	x	-7
O=C(O)c1cccc(N2C(=O)c3cc([N+](=O)[O-])cc4cc([N+](=O)[O-])cc(c34)C2=O)c1	-2	68*	x	x	57*
COc1ccc(S(=O)(=O)N2CCCCC2)cc1NS(=O)(=O)c1ccc(CNC(C)=O)cc1	2	x	x	x	x
N#CCCN(Cc1cccnc1)C(=S)NC(=O)c1ccco1	14	7	0	-3	67*
CN(CC(=O)Nc1ccccc1Cl)C(=O)C1CSC2(C)CCC(=O)N12 (stereo not drawn)	-4	x	x	x	x
N#Cc1c(NC(=O)C2CC(c3ccccc3O)=NO2)sc2c1CCC2 (stereo not drawn)	40*	-4	1	-1	-12
O=C(O)CC(SCC(=O)Nc1ccc(S(=O)(=O)N2CCCC2)cc1)C(=O)O (stereo not drawn)	40*	-10	1	1	-11
COc1ccccc1/C=C/C(=O)c1ccccc1	13	4	-1	0	7
Cc1ccc(CNC(=O)Cc2ccc(-n3cccc3)cc2)cc1	4	11	-1	2	2
O=C(NNC(=O)C1[C@H]2CCCC[C@@H]12)c1ccc(=O)oc1 (stereo partly drawn)	-21	u	0	1	39*
COC1=C(c2ccccc2)C(=O)c2ccccc2C1=O	49*	1	1	15	-3
C=C(C)C(=O)Nc1cccc(C2=NOC3(C2)C[C@@H](C(N)=O)N(C(=O)[C@H]2CCC(=O)N2)C3)c1 (stereo partly drawn)	-3	103*	x	4	39
COc1cc(OC)c(N2CC(C(=O)NCCC3=CCCCC3)CC2=O)cc1Cl (stereo not drawn)	6	x	x	x	x
COc1ccc(S(=O)(=O)C(C#N)c2nc3ccccc3nc2N2CCCCC2)cc1 (stereo not drawn)	52	97*	2	4	103*
COCCN=c1scc(-c2ccco2)n1/N=C/c1ccc(O)c(O)c1O	19	u	1	45*	4.6*
O=C(O)CSC1CC(=O)N(c2ccc(Cl)c(Cl)c2)C1=O (stereo not drawn)	41*	-8	1	5	6
CCOc1cc(-n2cnnn2)c(OCC)cc1NC(=O)c1cc2ccc(N(CC)CC)cc2oc1=O	x	x	1	x	x
Cc1onc(-c2c(Cl)cccc2Cl)c1C(=O)ONC(=O)c1cc(C(F)(F)F)cc(C(F)(F)F)c1	-5	0	3.0*	2	-4
SMILES	PABP1 MLLE inh	eIF4H inh	PERK inhibitor	eIF4E 4G PPI	PABP polyA inh
c1ccc(Cc2nn3c(COc4ccccc4)nnc3s2)cc1	37	-6	0	15	6
Cc1c(C(=O)N/N=C/c2ccc(-c3ccccc3[N+](=O)[O-])o2)sc(N)c1C#N	1	73*	0	5	+
O=C(CN1CCN(S(=O)(=O)c2ccc(Cl)c(Cl)c2)CC1)N1CCCC1	-4	x	x	x	x
CC(C)c1ccc(S(=O)(=O)Nc2ccc(-n3cnnn3)cc2)cc1	6	x	x	x	x
O=C(C=Cc1ccccc1)CC(c1ccccc1)N1CCOCC1 (stereo not drawn)	8	x	x	x	x
COc1ccc(S(=O)(=O)N(C)C[C@H]2Oc3ccc(NC(=O)Cc4cn(C)c5ccccc45)cc3C(=O)N([C@@H](C)CO)C[C@@H]2C)cc1	-12	x	x	x	x
COc1ccc(N2C(=O)[C@@H]3[C@H](C2=O)[C@H]2c4ccccc4C=CN2[C@@H]3C(=O)Nc2ccccc2)cc1	4	u	0	3	u
O=[N+]([O-])c1ccccc1CNc1ccc(F)c(Cl)c1	-3	74	1	-2	+
COC(=O)C1C2C=CC3(CN(C(C)c4ccc(OC)cc4)C(=O)C13)O2 (stereo not drawn)	-2	+	2	-12	54*
C/C(=N\NC(=O)c1cccc(S(=O)(=O)N2CCOCC2)c1)c1ccc(C)cc1	-6	x	x	x	x
CC1(C)CCCN(C(=O)c2coc(=O)c(Br)c2)C1	6	89*	0	25	57*
CCCCCN(C(=O)CCC(=O)OCCOc1ccccc1Cl)c1c(N)n(CCCC)c(=O)[nH]c1=O	-17	x	x	x	x
Cc1cc(O)cc2c1C(=O)/C(=C/c1ccco1)O2	-11	61*	x	x	43*
CC(=O)c1ccc(NC(=O)CC2Nc3cccc4cccc(c34)NC2=O)cc1 (stereo not drawn)	6	u	0	2	u
Cc1ccc(C2C(C#N)=C(N)Oc3n[nH]c(-c4ccccc4)c32)o1 (stereo not drawn)	-16	-5	0	-11	-5
C=CCSc1nc2ccccc2c(=O)[nH]1	12	0	3.0*	-2	-4
N#CCc1cnc2ccccc2n1	12	89*	0	4	52*
CCc1nc2ccc(C(=O)N3CCN(c4ccccc4)CC3)cc2nc1CC	-11	-9	x	x	-8
Cc1oc(/N=C/c2ccccc2O)c(C#N)c1C	11	79*	2	-6	69*
C=CCOC(=O)C1=C(C)OC(N)=C(C#N)C1c1ccc2c(c1)OCO2 (stereo not drawn)	11	0	1	0	-1
COc1cccc(OC)c1C(=O)OCC(=O)NC1CCCCCC1	-17	x	x	x	x
O=C(CCCc1ccccc1)Nc1ccccn1	3	1	1	2	52*
COc1cc(OC)c(OC)cc1/C=N/NC(=O)c1cccc(S(=O)(=O)N2CCOCC2)c1	4	-6	1	3	-9
CCC1S/C(=C(\C#N)C(=O)NCc2ccco2)N(c2ccc(Br)cc2)C1=O (stereo not drawn)	3	73*	-1	4	91*
CN1C[C@@H]2[C@@H]3C(=O)N(C)C(=O)[C@@H]3[C@](Cc3ccccc3)(C1=O)N2C(=O)c1ccc(Cl)cc1	-6	x	x	x	x
Cc1cc(C(=O)NNC(=O)c2ccc(C)c([N+](=O)[O-])c2)c(C)o1	6	x	x	x	x
C#CCOCCOCCOCCNc1nc(N2CCN(C(=O)[C@H]([C@@H](C)CC)n3cc([C@@H](N)CO)nn3)CC2)nc(N2CCN(C(=O)[C@H]([C@@H](C)CC)n3cc([C@@H](N)CC(C)C)nn3)CC2)n1	41*	u	0	7	u
COCCCN1CN(S(=O)(=O)c2ccc(Cl)cc2)c2nc3ccccc3nc21	16	50*	-1	5	53*
O=C(c1ccco1)[C@@H]1[C@@H]2C(=O)N(c3ccccc3)C(=O)[C@@H]2C2c3ccccc3C=CN21 (stereo partly drawn)	37	54	0	x	34
NC(=O)C1=C[C@H](c2ccc(C(F)(F)F)cc2)C[C@H](OCc2ccc(CO)cc2)O1	18	u	1	3	5.6*
